UCHL1 block: human UCHL1 deubiquitinase inhibition; P09936; purified UCHL1, Ub-rhodamine cleavage fluorescence; inhibition, % at 20 µM; hit rate 0.2% among 47,000; AID 1645859
USP10 inh: inhibitors of human USP10 deubiquitinase; Q14694; hit rate 1.1% among 47,000; purified USP10, Ub-rhodamine fluorescence, 60 min; inhibition, % at 20 µM; AID 1645856
USP7 inh: blocks human USP7 ubiquitin-rhodamine cleavage. purified USP7, Ub-rhodamine cleavage fluorescence. inhibition, % at 20 µM. hit rate 0.3% among 47,000
USP8 block: human USP8 deubiquitinase inhibition. AID 1645853. inhibition, % at 20 µM. purified USP8, Ub-rhodamine cleavage fluorescence, 30 min. hit rate 4.2% among 47,000
OTUD3 inh: inhibitors of human OTUD3 deubiquitinase; inhibition, % at 25 µM; AID 1645858; hit rate 0.7% among 47,000; purified OTUD3, Ub-rhodamine fluorescence, 2 h; Q5T2D3
USP17 block: human USP17-like deubiquitinase inhibition; A8MUK1; purified USP17, Ub-rhodamine cleavage fluorescence, 3 h; inhibition, % at 50 µM; hit rate 6.5% among 47,000; AID 1645855
Target sequence (A8MUK1 whole entry, looked up): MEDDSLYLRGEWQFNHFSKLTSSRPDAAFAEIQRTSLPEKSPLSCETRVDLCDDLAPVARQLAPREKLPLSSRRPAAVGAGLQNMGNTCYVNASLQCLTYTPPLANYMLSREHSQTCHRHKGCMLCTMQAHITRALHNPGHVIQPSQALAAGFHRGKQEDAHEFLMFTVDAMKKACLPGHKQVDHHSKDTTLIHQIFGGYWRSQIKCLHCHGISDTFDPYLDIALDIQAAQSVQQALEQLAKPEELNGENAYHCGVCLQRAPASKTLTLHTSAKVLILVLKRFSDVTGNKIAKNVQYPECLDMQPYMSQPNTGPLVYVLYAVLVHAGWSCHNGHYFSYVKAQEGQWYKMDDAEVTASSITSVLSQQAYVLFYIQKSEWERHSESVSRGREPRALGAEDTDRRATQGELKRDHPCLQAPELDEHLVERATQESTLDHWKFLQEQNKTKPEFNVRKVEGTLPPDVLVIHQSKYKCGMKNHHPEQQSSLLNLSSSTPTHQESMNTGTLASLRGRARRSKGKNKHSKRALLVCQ
Each line names hits and unclear results; the compound was inactive in the other large screens. An excerpt weighted towards active compounds, which were near 9.2% of everything screened. No stated cut-off is given here; in the data, active means inhibition above about 30%; inactive means the rest.

COc1ccc(C(=O)/C=C2\NCCc3cc4c(cc32)OCCCO4)cc1OC	none
O=C(CNC(=O)c1cc(F)cc(F)c1)Nc1nc2ccccc2[nH]1	USP8 block 35.7
CC(Nc1ncnc2c1sc1nc(N3CCOCC3)c3c(c12)CCC3)c1ccccc1 (configuration not stated)	USP17 block 50.6
N=C1/C(=C/c2cn(Cc3ccccc3)c3ccccc23)C(=O)N=C2SC(C(F)(F)F)=NN12	USP10 inh 43
O=c1ccn(-c2ccccc2)nc1-c1nc(-c2ccc(Br)cc2)no1	USP8 block 62.1, USP17 block 36.6
Cn1ncc2c(Nc3cccc(Cl)c3)nc(NCCN3CCOCC3)nc21	none
COc1cccc(-c2cc3n(C)c(C)c(CCC(=O)NCc4ccco4)c(=O)n3n2)c1	USP8 block 53.4
Cc1cc(-c2ccccc2)n(-c2cc(Nc3ccc(C)c(Cl)c3)ncn2)n1	none
COc1cccc(CN2C(=O)c3cc4ccccc4n3CC2(C)C(=O)NC2CCCC2)c1 (configuration not stated)	USP8 block 35.5
CC(C)=CCc1ccc2[nH]cc(C3=C(O)C(=O)C(c4c[nH]c5ccccc45)=C(O)C3=O)c2c1	USP17 block 43.5
Cc1c(Cl)cccc1NC(=O)C1Cc2ccccc2CN1C(=O)c1ccccc1 (configuration not stated)	none
CCOc1ccccc1N(C(=O)c1ccc2c(c1)OCCO2)C(C(=O)NC1CCCCC1)c1ccc(O)cc1 (configuration not stated)	none
COc1ccc(Cn2ccc3nc(N4CCOCC4)c(C#N)cc3c2=O)cc1	USP17 block 68
CC(OC(=O)CNC(=O)c1ccc(Br)cc1)C(=O)Nc1ccc2c(c1)OCCO2 (configuration not stated)	USP17 block 66
Cc1cc(OCC(=O)Nc2ccc(C#N)cc2)nc(-c2ccc(F)cc2)n1	none
Cc1cc(-c2cnc(C)nc2-c2ccc(CNC(=O)Cc3ccc(F)cc3)cc2)on1	none
O=C(Nc1nccn1Cc1ccccc1)c1cc(-c2cccc(Cl)c2)on1	USP8 block 80
O=C1CCC[C@]2(CN(S(=O)(=O)N3CCCCC3)C[C@H]2c2cccnc2)N1	none
Cc1cccc(C)c1NC(=O)CN1C(=O)C2CCCC2=Nc2ccccc21 (configuration not stated)	none
CN(C(=O)c1cc(-c2ccccc2)on1)C1CCS(=O)(=O)C1 (configuration not stated)	none
COc1ccc(-n2nnc(C(=O)Nc3ccc(F)cc3F)c2C)cc1	none
Cc1ccc(-c2nc(-c3ccccc3)c(S(=O)(=O)CC(=O)Nc3ccc(C)c(C)c3)[nH]2)cc1	OTUD3 inh 32, USP17 block 37
C[C@@H]1Cc2cc(O)cc(O)c2C(=O)O[C@H](C)CC(=O)OC[C@@H](O)CC(=O)O[C@H](C)Cc2cc(O)cc(O)c2C(=O)O[C@H](C)CC(=O)O1	none
COc1ccccc1OCC(=O)Nc1cccc2ccc(C)nc12	USP17 block 47.2
CCc1ccc(-n2ccc(=O)c(-c3nc(-c4cccc(F)c4)no3)n2)cc1	USP8 block 33.6 (no result: USP17 block)
CCN1CCc2nc(NC(=O)COc3ccc(Nc4ccccc4)cc3)sc2C1	USP8 block 78.8
Nc1c(-c2ccc(Cl)cc2)cnc2cc(-c3ccc(Cl)c(Cl)c3)nn12	USP17 block 41
CCC(=O)Nc1nc2cc(NS(=O)(=O)c3ccc(C)cc3)ccc2s1	none
Cc1cc(C)cc(NC(=O)c2c(O)c3ccccc3[nH]c2=O)c1	USP8 block 42
O=C(Cc1ccc(-n2c(=O)c3sccc3n(Cc3cc(=O)n4ccccc4n3)c2=O)cc1)NCc1ccco1	none
COc1cc(OC)cc(C(=O)Nc2ccc3c(c2)Sc2ncccc2C(=O)N3C)c1	none
CCCCCCC(C)/C=C(C)/C=C/C(=O)N[C@H]1CC2(O[C@H]1O)[C@@H]1O[C@@H]1C(=O)[C@@H]1O[C@@H]12 (some centres not stated)	USP17 block 30
Cc1cc(-c2cncnc2C2CCCN(C(=O)C3CC3)C2)on1 (configuration not stated)	none
O=C(NCc1ccccc1Cl)C1c2ccccc2Oc2ccccc21	none
CS(=O)(=O)c1cccc(C(=O)Nc2sc3c(c2C(N)=O)CCCCC3)c1	none
O=C(Oc1ccccc1Br)c1ccc(Cl)c(S(=O)(=O)N2CCCCC2)c1	USP8 block 31
Cc1cccc(NCc2cc(=O)n3cccc(C)c3n2)c1C	none
O=C(NCc1cccc(NC(=O)C2CC2)c1)Nc1cccc2ccccc12	OTUD3 inh 41.8, USP17 block 54.3
Cc1ccc(NC(=O)c2sc3ncn(CC(=O)N4CCN(c5ccccn5)CC4)c(=O)c3c2C)c(Br)c1	USP17 block 58.8
CC1=CC2=NC(=O)/C(=C\c3cn(CCOc4ccccc4)c4ccccc34)C(=N)N2O1	none
CC(C)Cn1nc(C(=O)N(CCc2cccs2)Cc2cccs2)c2ccccc2c1=O	USP17 block 32.5
O=C(CS(=O)(=O)c1ccc(F)cc1)Nc1ccc(-c2nc3ccccc3s2)c(O)c1	USP17 block 37
COc1ccc(C2(c3nnc(C(C)Oc4ccc(F)cc4)o3)CCOCC2)cc1 (configuration not stated)	none
Cc1ccc2c(=O)c3c([nH]c2c1C)CCN(CC(=O)NCc1ccccc1)C3	USP17 block 72.3
Cc1n[nH]c(C)c1CC(=O)NCc1nnc(-c2nccc3ccccc23)o1	USP8 block 33, USP17 block 40
CCN(CC)C(=O)CN1CCCC(c2ncncc2-c2cc(C)no2)C1 (configuration not stated)	OTUD3 inh 30
Cc1nn(-c2ccc(F)cc2)c(C)c1S(=O)(=O)N1CCc2ccccc21	none
CC1CC(c2ccccc2)n2nc(NC(=O)c3cccnc3)nc2N1 (configuration not stated)	none
Cc1ccc(NC(=O)C2Nc3ccccc3S(=O)(=O)N2)cc1C (configuration not stated)	USP17 block 66.4
CCC(=O)Nc1nc2cc(NC(=O)Nc3cc(C)cc(C)c3)ccc2s1	USP10 inh 32.3, USP8 block 60.1, OTUD3 inh 30.5
Cc1ccccc1NC(=O)COC(=O)c1cc2ccccc2cc1O	none
Cc1cc(C(=O)C(=O)Nc2cccc(Cl)c2)c(C)n1-c1ccc(F)cc1	none
COc1cc2c(oc(=O)c3cc(C)cc(OC)c32)c2c([C@@H]3OC(C)[C@@H](O)[C@@](C)(O)C3O)ccc(O)c12 (some centres not stated)	USP8 block 59, USP17 block 79
Cc1nnc(NC(=O)C2CCN(c3ccc(S(N)(=O)=O)cc3[N+](=O)[O-])CC2)o1	UCHL1 block 36, USP10 inh 62, USP7 inh 43, OTUD3 inh 67, USP17 block 73
O=S(=O)(Cc1nnc(-c2ccccc2C(F)(F)F)o1)c1ccc(Cl)cc1	USP17 block 68
